Columns and labels:
Experiment in all cases: DAPPL (digital affinity profiling via proximity ligation, sequencing); 10 mM Tris-HCl pH 7.5, 50 mM NaCl, 1 mM DTT, 4% glycerol, room temperature, 30 min; GST-TFs on glutathione beads, 16-mer random dsDNA library, 0.1% formaldehyde crosslink after washing; high values mean tight binding
Conditions in all cases: protein: recombinant; tags: N-terminal GST; dsDNA, one strand shown
FLI1 = biological target: T1, FLI1 (Homo sapiens, UniProt Q01543 1-452)
T1 sequence: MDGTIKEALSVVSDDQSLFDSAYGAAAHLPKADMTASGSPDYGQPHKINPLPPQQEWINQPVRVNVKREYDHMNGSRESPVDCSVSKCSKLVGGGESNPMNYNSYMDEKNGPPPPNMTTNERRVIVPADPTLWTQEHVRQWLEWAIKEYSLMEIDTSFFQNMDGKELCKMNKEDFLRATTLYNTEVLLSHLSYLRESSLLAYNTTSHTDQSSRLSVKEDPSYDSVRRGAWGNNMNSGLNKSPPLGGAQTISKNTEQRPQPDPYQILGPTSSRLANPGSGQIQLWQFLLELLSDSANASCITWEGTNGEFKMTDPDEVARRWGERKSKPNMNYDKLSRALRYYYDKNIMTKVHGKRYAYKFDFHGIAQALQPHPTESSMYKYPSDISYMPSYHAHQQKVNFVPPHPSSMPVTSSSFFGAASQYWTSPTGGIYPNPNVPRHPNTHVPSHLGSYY
Procedure, shortened: (§1)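 Sequencing on an Illumina NextSeq500 followed washing, crosslinking with 0.1% formaldehyde, proximity ligation (BsaI/T4 ligase, 1 h, 37 °C) and PCR amplification of pools that had been incubated for 30 min at room temperature with 200 nmole of a random double-stranded 16-mer DNA library in Tris/NaCl/DTT/glycerol buffer. Each pool held DNA-barcoded human transcription factors, expressed in yeast as GST fusions and captured on glutathione beads, plus a tag-only sample. Binding signal is a hexamer's read frequency for a factor divided by its frequency in the tag-only sample.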

ELK1 = biological target: T2, ELK1 (Homo sapiens, UniProt P19419 1-428)
T2 sequence: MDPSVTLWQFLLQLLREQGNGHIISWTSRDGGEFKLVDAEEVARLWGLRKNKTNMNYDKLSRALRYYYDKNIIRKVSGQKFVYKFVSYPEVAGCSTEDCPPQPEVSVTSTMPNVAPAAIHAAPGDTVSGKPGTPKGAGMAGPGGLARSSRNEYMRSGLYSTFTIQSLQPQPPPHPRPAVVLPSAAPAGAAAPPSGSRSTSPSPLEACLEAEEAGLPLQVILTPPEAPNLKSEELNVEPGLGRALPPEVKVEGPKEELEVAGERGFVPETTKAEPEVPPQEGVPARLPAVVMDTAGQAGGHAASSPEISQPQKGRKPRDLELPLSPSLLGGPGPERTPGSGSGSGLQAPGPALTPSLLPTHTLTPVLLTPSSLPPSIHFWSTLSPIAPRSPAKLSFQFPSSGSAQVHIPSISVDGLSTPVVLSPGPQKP
Procedure, shortened: as §1

GABPA = biological target: T3, GABPA (Homo sapiens, UniProt Q06546 1-454)
T3 sequence: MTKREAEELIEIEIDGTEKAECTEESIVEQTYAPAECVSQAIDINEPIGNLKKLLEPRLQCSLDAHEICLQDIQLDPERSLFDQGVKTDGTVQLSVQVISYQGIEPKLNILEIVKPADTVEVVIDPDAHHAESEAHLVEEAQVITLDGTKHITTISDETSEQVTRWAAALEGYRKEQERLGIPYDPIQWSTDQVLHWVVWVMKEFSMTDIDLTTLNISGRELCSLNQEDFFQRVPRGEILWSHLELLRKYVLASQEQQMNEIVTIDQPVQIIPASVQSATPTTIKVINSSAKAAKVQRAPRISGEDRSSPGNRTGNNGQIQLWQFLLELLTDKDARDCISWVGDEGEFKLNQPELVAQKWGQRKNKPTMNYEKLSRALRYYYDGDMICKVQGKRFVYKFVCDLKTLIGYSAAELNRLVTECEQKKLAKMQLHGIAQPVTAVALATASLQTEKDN
Procedure, shortened: as §1

ERG = biological target: T4, ERG (Homo sapiens, UniProt P11308 1-479)
T4 sequence: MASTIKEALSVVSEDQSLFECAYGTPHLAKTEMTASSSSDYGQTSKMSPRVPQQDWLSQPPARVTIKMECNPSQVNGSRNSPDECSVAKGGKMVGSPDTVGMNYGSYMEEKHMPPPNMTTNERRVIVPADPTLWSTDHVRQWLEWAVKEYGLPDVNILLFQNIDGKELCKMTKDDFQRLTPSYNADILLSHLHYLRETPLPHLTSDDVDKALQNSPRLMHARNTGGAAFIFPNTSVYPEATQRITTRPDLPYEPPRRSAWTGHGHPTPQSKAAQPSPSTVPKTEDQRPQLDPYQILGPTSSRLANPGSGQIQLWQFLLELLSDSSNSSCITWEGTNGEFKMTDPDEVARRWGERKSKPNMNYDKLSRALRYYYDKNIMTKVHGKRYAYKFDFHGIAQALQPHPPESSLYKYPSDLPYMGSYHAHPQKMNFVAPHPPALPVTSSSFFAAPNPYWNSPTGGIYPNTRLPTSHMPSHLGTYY
Procedure, shortened: as §1

ELF1 = ELF1 (Homo sapiens, UniProt P32519 1-619)
Procedure, shortened: as §1

EHF = biological target: T5, EHF (Homo sapiens, UniProt Q9NZC4 1-300)
T5 sequence: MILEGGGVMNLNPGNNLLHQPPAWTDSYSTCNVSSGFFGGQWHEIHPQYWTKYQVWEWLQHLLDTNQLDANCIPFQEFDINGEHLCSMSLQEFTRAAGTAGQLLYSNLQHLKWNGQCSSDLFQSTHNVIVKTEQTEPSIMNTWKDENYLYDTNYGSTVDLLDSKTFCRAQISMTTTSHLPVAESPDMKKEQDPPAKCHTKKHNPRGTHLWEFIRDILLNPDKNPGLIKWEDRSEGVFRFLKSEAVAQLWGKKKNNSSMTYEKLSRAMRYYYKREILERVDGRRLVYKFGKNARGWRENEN
Procedure, shortened: as §1

SPI1 = SPI1 (Homo sapiens, UniProt P17947 1-270)
Procedure, shortened: as §1

SPIB = SPIB (Homo sapiens, UniProt Q01892 1-262)
Procedure, shortened: as §1

ELK3 = biological target: T6, ELK3 (Homo sapiens, UniProt P41970 1-407)
T6 sequence: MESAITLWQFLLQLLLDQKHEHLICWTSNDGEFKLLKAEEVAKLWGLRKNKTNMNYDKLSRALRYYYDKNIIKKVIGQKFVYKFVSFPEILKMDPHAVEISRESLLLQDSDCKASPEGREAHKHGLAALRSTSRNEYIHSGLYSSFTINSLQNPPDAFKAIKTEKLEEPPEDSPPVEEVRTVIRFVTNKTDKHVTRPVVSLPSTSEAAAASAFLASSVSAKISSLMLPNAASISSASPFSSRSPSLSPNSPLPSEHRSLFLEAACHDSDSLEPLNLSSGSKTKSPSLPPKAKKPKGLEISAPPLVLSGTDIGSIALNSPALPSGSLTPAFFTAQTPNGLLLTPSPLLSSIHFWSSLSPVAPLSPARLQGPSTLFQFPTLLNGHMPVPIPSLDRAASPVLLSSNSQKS
Procedure, shortened: as §1

FEV = biological target: T7, FEV (Homo sapiens, UniProt Q99581 1-238)
T7 sequence: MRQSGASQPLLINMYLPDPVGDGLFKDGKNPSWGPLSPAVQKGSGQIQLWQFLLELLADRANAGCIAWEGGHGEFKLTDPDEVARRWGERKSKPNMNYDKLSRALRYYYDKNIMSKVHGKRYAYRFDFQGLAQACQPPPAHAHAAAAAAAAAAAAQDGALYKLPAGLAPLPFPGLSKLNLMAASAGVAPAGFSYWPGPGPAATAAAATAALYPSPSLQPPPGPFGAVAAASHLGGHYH
Procedure, shortened: as §1

ETV5 = ETV5 (Homo sapiens, UniProt P41161 1-510)
Procedure, shortened: as §1

SPIC = biological target: T8, SPIC (Homo sapiens, UniProt Q8N5J4 1-248)
T8 sequence: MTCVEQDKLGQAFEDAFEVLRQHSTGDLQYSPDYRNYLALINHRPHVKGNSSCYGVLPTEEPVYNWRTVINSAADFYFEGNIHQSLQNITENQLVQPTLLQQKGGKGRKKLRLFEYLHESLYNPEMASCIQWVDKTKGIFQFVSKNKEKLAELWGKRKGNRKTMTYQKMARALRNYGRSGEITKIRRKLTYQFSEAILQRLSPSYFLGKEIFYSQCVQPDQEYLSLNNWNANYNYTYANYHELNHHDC
Procedure, shortened: as §1

ELF4 = ELF4 (Homo sapiens, UniProt Q99607 1-663)
Procedure, shortened: as §1

ELK4 = biological target: T9, ELK4 (Homo sapiens, UniProt P28324-2 1-405)
T9 sequence: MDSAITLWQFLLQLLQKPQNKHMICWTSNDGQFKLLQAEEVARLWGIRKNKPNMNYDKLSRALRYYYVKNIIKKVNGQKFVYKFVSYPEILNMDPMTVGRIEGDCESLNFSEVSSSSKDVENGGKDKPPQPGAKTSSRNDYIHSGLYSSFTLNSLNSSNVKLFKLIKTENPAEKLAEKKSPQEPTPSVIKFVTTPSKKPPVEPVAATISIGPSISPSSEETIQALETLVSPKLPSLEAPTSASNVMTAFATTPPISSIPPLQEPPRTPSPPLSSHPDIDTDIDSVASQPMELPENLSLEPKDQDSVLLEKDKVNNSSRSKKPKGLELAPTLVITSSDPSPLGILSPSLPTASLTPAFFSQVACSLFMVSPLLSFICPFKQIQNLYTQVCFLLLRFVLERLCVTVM
Procedure, shortened: as §1

ETV2 = biological target: T10, ETV2 (Homo sapiens, UniProt O00321 1-342)
T10 sequence: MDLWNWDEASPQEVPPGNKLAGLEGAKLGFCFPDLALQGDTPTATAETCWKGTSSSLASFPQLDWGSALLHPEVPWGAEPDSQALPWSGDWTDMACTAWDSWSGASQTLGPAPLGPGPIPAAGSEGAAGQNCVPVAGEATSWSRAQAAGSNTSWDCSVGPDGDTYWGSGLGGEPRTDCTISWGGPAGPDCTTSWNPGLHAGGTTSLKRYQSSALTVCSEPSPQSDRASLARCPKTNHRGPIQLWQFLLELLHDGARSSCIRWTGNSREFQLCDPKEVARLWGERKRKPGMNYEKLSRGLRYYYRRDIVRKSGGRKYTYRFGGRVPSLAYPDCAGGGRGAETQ
Procedure, shortened: as §1

ELF3 = biological target: T11, ELF3 (Homo sapiens, UniProt P78545 1-371)
T11 sequence: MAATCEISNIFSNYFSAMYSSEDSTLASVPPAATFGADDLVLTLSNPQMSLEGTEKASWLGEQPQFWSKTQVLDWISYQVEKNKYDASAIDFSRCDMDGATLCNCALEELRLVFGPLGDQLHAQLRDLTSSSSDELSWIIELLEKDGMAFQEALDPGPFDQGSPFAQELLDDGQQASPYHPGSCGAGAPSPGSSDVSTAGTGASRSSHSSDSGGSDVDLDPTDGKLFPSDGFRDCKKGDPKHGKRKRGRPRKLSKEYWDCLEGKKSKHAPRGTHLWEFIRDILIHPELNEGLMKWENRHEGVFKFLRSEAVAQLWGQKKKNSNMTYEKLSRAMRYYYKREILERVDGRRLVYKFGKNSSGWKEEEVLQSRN
Procedure, shortened: as §1

ETV1 = ETV1 (Homo sapiens, UniProt P50549 1-477)
Procedure, shortened: as §1

Sequence of ETV1 (P50549 whole entry): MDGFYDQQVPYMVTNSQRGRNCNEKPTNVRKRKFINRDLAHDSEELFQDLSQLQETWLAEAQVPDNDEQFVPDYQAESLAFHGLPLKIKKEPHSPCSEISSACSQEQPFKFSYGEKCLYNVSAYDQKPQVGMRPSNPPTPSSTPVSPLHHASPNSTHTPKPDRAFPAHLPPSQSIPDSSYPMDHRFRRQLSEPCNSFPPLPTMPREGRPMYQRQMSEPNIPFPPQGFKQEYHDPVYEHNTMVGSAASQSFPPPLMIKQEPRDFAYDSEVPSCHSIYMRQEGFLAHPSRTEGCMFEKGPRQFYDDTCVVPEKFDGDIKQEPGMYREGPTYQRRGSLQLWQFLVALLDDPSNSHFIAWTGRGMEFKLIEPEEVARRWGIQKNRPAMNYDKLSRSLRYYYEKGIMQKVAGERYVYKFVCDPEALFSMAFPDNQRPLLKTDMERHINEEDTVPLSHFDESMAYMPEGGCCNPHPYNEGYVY
Sequence of ELF1 (P32519 whole entry): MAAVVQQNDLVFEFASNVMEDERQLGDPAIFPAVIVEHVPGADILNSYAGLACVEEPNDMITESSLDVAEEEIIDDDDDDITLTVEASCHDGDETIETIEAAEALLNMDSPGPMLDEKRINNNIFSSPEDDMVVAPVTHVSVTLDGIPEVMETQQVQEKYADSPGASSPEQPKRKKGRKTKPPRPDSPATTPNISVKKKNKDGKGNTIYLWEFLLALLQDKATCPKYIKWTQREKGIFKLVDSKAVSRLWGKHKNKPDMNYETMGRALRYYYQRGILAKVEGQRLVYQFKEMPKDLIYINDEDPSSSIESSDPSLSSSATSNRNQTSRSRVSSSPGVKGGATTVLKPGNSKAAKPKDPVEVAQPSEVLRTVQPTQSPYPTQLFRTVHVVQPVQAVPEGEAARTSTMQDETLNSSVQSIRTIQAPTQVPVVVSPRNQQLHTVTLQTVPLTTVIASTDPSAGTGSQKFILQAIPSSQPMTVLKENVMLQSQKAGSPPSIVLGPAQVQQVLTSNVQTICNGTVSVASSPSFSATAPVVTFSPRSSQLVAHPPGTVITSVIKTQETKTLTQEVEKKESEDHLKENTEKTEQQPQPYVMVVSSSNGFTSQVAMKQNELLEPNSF
Sequence of ELF4 (Q99607 whole entry): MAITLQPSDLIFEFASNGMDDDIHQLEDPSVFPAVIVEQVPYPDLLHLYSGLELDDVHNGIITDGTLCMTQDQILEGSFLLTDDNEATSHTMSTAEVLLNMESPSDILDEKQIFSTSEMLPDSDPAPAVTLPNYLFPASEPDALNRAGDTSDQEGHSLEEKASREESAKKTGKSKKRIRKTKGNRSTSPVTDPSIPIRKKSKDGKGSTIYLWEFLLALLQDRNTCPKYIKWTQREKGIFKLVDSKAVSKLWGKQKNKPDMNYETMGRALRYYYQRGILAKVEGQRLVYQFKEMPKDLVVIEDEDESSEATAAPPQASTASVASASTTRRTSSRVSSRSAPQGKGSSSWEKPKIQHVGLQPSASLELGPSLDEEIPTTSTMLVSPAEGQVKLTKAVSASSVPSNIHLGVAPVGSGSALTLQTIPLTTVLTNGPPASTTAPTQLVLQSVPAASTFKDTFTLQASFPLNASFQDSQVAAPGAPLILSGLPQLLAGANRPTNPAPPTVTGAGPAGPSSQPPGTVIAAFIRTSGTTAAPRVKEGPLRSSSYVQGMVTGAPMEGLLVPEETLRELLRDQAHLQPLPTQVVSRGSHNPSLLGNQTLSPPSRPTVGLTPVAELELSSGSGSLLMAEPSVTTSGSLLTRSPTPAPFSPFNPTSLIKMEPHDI
Sequence of ETV5 (P41161 whole entry): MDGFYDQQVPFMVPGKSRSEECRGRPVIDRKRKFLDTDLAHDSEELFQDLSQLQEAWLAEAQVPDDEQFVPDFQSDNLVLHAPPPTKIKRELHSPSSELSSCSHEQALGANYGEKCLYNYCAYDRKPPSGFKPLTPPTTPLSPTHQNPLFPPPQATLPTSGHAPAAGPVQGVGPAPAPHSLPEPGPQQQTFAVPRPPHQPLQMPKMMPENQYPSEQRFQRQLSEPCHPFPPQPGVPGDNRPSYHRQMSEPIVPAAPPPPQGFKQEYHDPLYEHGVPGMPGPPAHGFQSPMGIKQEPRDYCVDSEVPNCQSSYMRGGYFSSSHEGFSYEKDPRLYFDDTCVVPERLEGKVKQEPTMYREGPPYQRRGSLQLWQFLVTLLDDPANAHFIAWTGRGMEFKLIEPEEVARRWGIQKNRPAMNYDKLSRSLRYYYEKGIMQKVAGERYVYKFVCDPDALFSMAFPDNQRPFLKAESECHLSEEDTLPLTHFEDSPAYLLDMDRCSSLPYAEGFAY
Sequence of SPIB (Q01892 whole entry): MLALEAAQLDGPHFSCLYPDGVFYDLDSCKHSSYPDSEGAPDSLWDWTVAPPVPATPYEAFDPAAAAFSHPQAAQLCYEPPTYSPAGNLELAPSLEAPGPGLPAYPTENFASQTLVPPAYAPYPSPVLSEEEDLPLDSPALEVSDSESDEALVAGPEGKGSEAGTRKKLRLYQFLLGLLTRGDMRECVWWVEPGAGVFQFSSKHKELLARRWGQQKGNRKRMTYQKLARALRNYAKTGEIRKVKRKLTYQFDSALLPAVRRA

ACATTG was tested, and the binding signal (FLI1) was 1.24 fold enrichment (6-mer frequency, TF over GST control), the binding signal (ELK1) was 1.11 fold enrichment (6-mer frequency, TF over GST control) and the binding signal (GABPA) was 1.17 fold enrichment (6-mer frequency, TF over GST control). For the same sequence, the binding signal (ERG) was 1.07 fold enrichment (6-mer frequency, TF over GST control), the binding signal (ELF1) was 1.13 fold enrichment (6-mer frequency, TF over GST control) and the binding signal (EHF) was 1.17 fold enrichment (6-mer frequency, TF over GST control). For the same sequence, the binding signal (SPI1) was 1.04 fold enrichment (6-mer frequency, TF over GST control), the binding signal (SPIB) was 1.16 fold enrichment (6-mer frequency, TF over GST control) and the binding signal (ELK3) was 1.11 fold enrichment (6-mer frequency, TF over GST control). The binding signal (FEV) was 1.12 fold enrichment (6-mer frequency, TF over GST control), the binding signal (ETV5) was 1.09 fold enrichment (6-mer frequency, TF over GST control) and the binding signal (SPIC) was 1.18 fold enrichment (6-mer frequency, TF over GST control). For the same sequence, the binding signal (ELF4) was 1.12 fold enrichment (6-mer frequency, TF over GST control), the binding signal (ELK4) was 1.19 fold enrichment (6-mer frequency, TF over GST control) and the binding signal (ETV2) was 1.09 fold enrichment (6-mer frequency, TF over GST control). The binding signal (ELF3) was 1.25 fold enrichment (6-mer frequency, TF over GST control) and the binding signal (ETV1) was 1.19 fold enrichment (6-mer frequency, TF over GST control).

For TGTGAC, the binding signal (FLI1) was 1.05 fold enrichment (6-mer frequency, TF over GST control), the binding signal (ELK1) was 1.09 fold enrichment (6-mer frequency, TF over GST control) and the binding signal (GABPA) was 1.15 fold enrichment (6-mer frequency, TF over GST control). For the same sequence, the binding signal (ERG) was 1.08 fold enrichment (6-mer frequency, TF over GST control), the binding signal (ELF1) was 1.16 fold enrichment (6-mer frequency, TF over GST control) and the binding signal (EHF) was 1.01 fold enrichment (6-mer frequency, TF over GST control). For the same sequence, the binding signal (SPI1) was 1.17 fold enrichment (6-mer frequency, TF over GST control), the binding signal (SPIB) was 1.22 fold enrichment (6-mer frequency, TF over GST control) and the binding signal (ELK3) was 1.1 fold enrichment (6-mer frequency, TF over GST control). For the same sequence, the binding signal (FEV) was 1.14 fold enrichment (6-mer frequency, TF over GST control), the binding signal (ETV5) was 1.15 fold enrichment (6-mer frequency, TF over GST control) and the binding signal (SPIC) was 1.14 fold enrichment (6-mer frequency, TF over GST control). The binding signal (ELF4) was 1.19 fold enrichment (6-mer frequency, TF over GST control), the binding signal (ELK4) was 1.2 fold enrichment (6-mer frequency, TF over GST control) and the binding signal (ETV2) was 1.09 fold enrichment (6-mer frequency, TF over GST control). For the same sequence, the binding signal (ELF3) was 1.16 fold enrichment (6-mer frequency, TF over GST control) and the binding signal (ETV1) was 1.04 fold enrichment (6-mer frequency, TF over GST control).

— paper PMC7862700, “An all-to-all approach to the identification of sequence-specific readers for epigenetic DNA modifications on cytosine”
